Data from PubChem BioAssay (NCATS).
Inconclusive results are not listed. Entries that show only a call come without a potency. The source made the active and inactive calls. Calls follow the shape of the dose curve; as a rule, active = well fitted activation curve with a large enough effect; inconclusive = small, poorly fitted or top-dose-only effect; inactive = flat fitted curve, though single readings scatter.

Experiment: Validation screen for small molecules that induce DNA re-replication in SW480 colon adenocarcinoma cells (AID 504364)
Conditions: DNA re-replication phenotype (high-content imaging); series mostly up to 46.1 µM
From the text: H Molecular Libraries Probe Production Network [MLPCN]
NIH Chemical Genomics Center [NCGC]
Assay Provider: Melvin DePamphilis, NICHD, NIH
Eukaryotic cells normally restrict genome duplication to once per cell division. When this process is aberrant, DNA re-replication occurs when cells reinitiate DNA replication before the first round of replication is complete. DNA re-replication induces the DNA damage response, arrests cell proliferation, and triggers apoptosis. The cell cycle components cyclin A, Cdt-1, Cdc6 and geminin are critical regulators of this process and their misregulation results in DNA re-replication in normal and cancer cells. To identify compounds that induce re-replication in normal cells, an image-based assay was used to measure DNA content of nuclei, as detected by the fluorescent DNA binding dye, Hoechst. Cell nuclei were imaged by a fluorescence scanning plate imager and compounds that induce DNA re-replication were identified by the increase of nuclei with elevated fluorescence intensity.#
For screening, 250 cells in 5 uL/well were dispensed into black clear 1536-well plates (Aurora) using a solenoid-based dispenser. Following transfer of 23 nL compound or DMSO vehicle by a pin tool, the plates were incubated 48 hr at 37 C and 5% CO2. After addition of 1 uL/well Hoescht stain, the plates were incubated 40 min at 37 C, 5% CO2 and total intensity of fluorescent objects (nuclei) were enumerated by an Acumen Explorer Ex3 (TTP LabTech) fluorescence scanning plate imager (405 nm excitation, 500-530 nm emission).
Keywords: NIH Roadmap, MLPCN, MLI, MLSMR, qHTS, NCGC, DNA replication, cancer
Potency is read from the fitted curve at half-maximal effect.

Row | SMILES | Potency
1 | COc1cc2c(cc1O)CCC1C2CC[C@]2(C)[C@@H](O)CC[C@@H]12 (stereo partly drawn) | 4.61 µM (active)
2 | C=C[C@@H]1CN2CC[C@@H]1C[C@@H]2[C@H](O)c1ccnc2ccc(OC)cc12 | inactive
3 | O=S(=O)(O)C1CCNCC1 | inactive
4 | CC(C)C[C@H](N)CSSC[C@@H](N)CC(C)C | inactive
5 | Nc1nc(Cl)nc2c1ncn2[C@@H]1O[C@H](COP(=O)(O)OP(=O)(O)OP(=O)(O)O)[C@H](O)[C@H]1O | inactive
6 | CC(=O)SC1CC2=CC(=O)CC[C@]2(C)C2CC[C@@]3(C)[C@@H](CC[C@@]34CCC(=O)O4)C12 (stereo partly drawn) | inactive
7 | CC[C@H](C)C(=O)O[C@H]1CCC=C2C=C[C@H](C)[C@H](CC[C@@H]3C[C@H](O)CC(=O)O3)C21 (stereo partly drawn) | inactive
8 | CCCCN1CCC(COC(=O)c2cc(Cl)c(N)c3c2OCCO3)CC1 | inactive
9 | Nc1nc(Cl)nc2c1ncn2[C@@H]1O[C@H](CO)[C@H](O)[C@H]1O | inactive
10 | C[C@]12C[C@H](O)C3[C@@H](CCC4=CC(=O)CC[C@@]43C)[C@@H]1CC[C@@H]2C(=O)CO (stereo partly drawn) | inactive
11 | CN1CCN(CC/C=C2/c3ccccc3Sc3ccc(S(=O)(=O)N(C)C)cc32)CC1 | inactive
12 | CC(=O)O[C@]1(C(C)=O)CC[C@H]2C3C=C(Cl)C4=CC(=O)[C@@H]5C[C@H]5[C@]4(C)C3CC[C@@]21C (stereo partly drawn) | inactive
13 | C#C[C@]1(O)CC[C@H]2C3CCC4=Cc5oncc5CC4(C)C3CCC21C (stereo partly drawn) | inactive
